Values joined by “and” are separate entries in the source; they are usually repeats but may differ in a detail not shown here. Identical values can stand only once. Results filed as inconclusive are left out. Some structures have more than one record in an assay (separate samples or runs), and their calls can disagree. Active and inactive are the calls of the source. Unless noted, calls follow the shape of the dose curve; as a rule, active = well fitted curve in either direction with a large enough effect (not every such curve was filed as active); inconclusive = small, poorly fitted or top-dose-only effect, or another doubt; inactive = flat fitted curve, though single readings scatter. Bounds are passed on as bounds.

The nature of test [1]: AP1 Signaling Pathway (AID 357).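 Also: ME-180 reporter cells stimulated with EGF at its EC50 level; % is scaled to controls: 0 for no effect and ±100 for the full control effect.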 The following applies: ME-180 AP-1-bla reporter, EGF-induced, beta-lactamase ratio, 5 h; at 38 µM (top of the series). An outline of the steps: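 AP-1-bla ME-180 cells, Opti-MEM + 0.5% dialyzed FBS, plated overnight 37 °C. Cpd titration + EC50 EGF, 5 h 37 °C. CCF4 2.5 h RT; ex 405, em 460/530 ratio → %activity, AC50.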
The target in test [2] is Cytochrome P450 1A2 (Homo sapiens) (UniProt P05177). Description: p450-cyp1a2 (AID 410; calls by dose curve; also: potency is read from the fitted curve at half-maximal effect;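 as to activity change, negative = inhibition: -100% = full effect of reference inhibitor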). As to conditions: recombinant CYP1A2, luciferin-ME demethylation, luminescence; series mostly up to 57 µM. In a few lines:
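Read-out is luminescence from luciferin produced by CYP1A2 demethylation of Luciferin-ME (100uM, at Km). Detection reagent stopped the 60 min NADPH-dependent reaction; signals were normalized to 57 uM furafylline.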

Test [3] in a line: NFAT Signaling Pathway (AID 444).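 Also: carbachol stimulus at about its EC50 of 1 µM final; % is scaled to controls: 0 for no effect and ±100 for the full control effect.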 As to conditions: Jurkat NFAT-bla M1, carbachol, beta-lactamase ratio, 5 h; at 38 µM (top of the series) unless noted. In a few lines:
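Jurkat cells carrying an NFAT-driven β-lactamase reporter and co-transfected muscarinic M1 receptor were treated with compound plus carbachol (1 uM final, an EC50 level) for 5 h at 37 °C. CCF4 loading followed for 1 h at RT; 460/530 nm ratio gave %activity.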

Test [4] in a line: Stat Signaling Pathway (AID 446).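 Also: ME-180 cervical cancer cells given 40 pM IL-6 alongside compound; SIE-controlled beta-lactamase reporter measured as 460/530 nm FRET emission ratio; % is scaled to controls: 0 for no effect and ±100 for the full control effect.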 As to conditions: ME-180 (cervical carcinoma) SIE beta-lactamase reporter, IL-6 stimulated, 5 h; at 38 µM (top of the series). In a few lines: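 Overnight-plated ME-180 cells bearing a STAT Inducible Element beta-lactamase reporter; 5 h co-exposure to compound and 40 pM IL-6; values normalized to 300 pM IL-6 and 125 nM JAK inhibitor controls.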
Test [5] concerns the target Glucocorticoid receptor (Homo sapiens) (UniProt P04150). Kind of test: GR-GFP Redistribution (AID 450;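 active = compounds whose dose series gives a full or clear partial fitted curve of increased nuclear translocation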; also: potency is read from the fitted curve at half-maximal effect). As to conditions: U2OS GR-GFP nuclear translocation, laser cytometry, 2 h.
For test [6] the target is unchanged. Kind of test: GR-EFC Redistribution (AID 451; calls by dose curve; also: potency is read from the fitted curve at half-maximal effect). The following applies: CHO-K1 GR-EFC translocation, beta-gal luminescence, 2 h. An outline of the steps: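 CHO-K1 cells stably expressing nuclear-localized β-gal enzyme acceptor and GR fused C-terminally to the enzyme donor fragment; ligand-driven nuclear translocation restores β-gal by complementation. Compounds titrated up to 46 uM final, 2 h at 37 °C; luminescence read.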

Test [7] has as its target Mitogen-activated protein kinase 10 (Mus musculus) (UniProt Q61831). Description: JNK3 AlphaScreen Assay (AID 530).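 Also: kinase came from lysate of stimulated human HepG2 cells; % is scaled to controls: 0 for no effect and ±100 for the full control effect.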 As to conditions: JNK3 lysate, c-Jun phosphorylation; series mostly up to 57.1 µM. In a few lines: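 Biotinylated GST-cJun(1-79) served as substrate for JNK3 in HepG2 lysates stimulated with IL-1beta and TNF-alpha. ATP was 10 uM final, pH 7.6. Ser73 phosphorylation was quantified by AlphaScreen (680 nm excitation).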
Background: Alpha assays give light when donor and acceptor beads are brought close together.

In test [8] the target is 3',5'-cyclic-AMP phosphodiesterase 4B (Homo sapiens) (UniProt Q07343). Kind of test: qHTS Assay for Inhibitors of PDE-IV (AID 607; active = well fitted activation curve with a large enough effect in the main read-out, with a control signal flat, not every such curve was filed as active; also: % of control where 0% means no effect). The following applies: HEK293 ACTOne CNG channel cells, membrane potential fluorescence; series mostly up to 22.9 µM. An outline of the steps: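 Live HEK293 cells with a modified cyclic nucleotide-gated (CNG) channel report intracellular cAMP via membrane-potential dye fluorescence (ex 535/em 590 nm). Endogenous PDE-IV was targeted. Compounds were tested at up to 22.9 uM final; RO 20-1724 100 uM served as control.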
In general terms: qHTS replaces the single test concentration by a dilution series.

3',5'-cyclic-AMP phosphodiesterase 4B (Homo sapiens), sequence (Q07343 whole entry, looked up): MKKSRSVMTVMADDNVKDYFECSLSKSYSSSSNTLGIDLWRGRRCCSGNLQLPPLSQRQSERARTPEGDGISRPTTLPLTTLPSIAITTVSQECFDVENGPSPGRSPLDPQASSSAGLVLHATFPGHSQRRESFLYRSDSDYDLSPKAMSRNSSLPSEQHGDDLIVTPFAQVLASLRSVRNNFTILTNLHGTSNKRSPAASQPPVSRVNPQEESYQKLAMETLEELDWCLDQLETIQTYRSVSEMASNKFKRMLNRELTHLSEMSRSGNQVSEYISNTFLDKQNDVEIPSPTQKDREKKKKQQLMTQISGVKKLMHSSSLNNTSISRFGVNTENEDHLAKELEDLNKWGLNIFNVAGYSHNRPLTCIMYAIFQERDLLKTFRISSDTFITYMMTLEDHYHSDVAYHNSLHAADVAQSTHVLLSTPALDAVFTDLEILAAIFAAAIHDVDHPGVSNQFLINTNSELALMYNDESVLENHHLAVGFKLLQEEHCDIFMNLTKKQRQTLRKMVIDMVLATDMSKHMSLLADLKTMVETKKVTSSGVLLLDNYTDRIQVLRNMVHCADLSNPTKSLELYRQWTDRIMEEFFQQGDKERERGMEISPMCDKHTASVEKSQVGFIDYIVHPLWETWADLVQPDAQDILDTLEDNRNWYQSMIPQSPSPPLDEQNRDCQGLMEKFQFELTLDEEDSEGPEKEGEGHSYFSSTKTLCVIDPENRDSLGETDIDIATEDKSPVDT
Glucocorticoid receptor (Homo sapiens), sequence (P04150 whole entry, looked up, the tested form may be a part): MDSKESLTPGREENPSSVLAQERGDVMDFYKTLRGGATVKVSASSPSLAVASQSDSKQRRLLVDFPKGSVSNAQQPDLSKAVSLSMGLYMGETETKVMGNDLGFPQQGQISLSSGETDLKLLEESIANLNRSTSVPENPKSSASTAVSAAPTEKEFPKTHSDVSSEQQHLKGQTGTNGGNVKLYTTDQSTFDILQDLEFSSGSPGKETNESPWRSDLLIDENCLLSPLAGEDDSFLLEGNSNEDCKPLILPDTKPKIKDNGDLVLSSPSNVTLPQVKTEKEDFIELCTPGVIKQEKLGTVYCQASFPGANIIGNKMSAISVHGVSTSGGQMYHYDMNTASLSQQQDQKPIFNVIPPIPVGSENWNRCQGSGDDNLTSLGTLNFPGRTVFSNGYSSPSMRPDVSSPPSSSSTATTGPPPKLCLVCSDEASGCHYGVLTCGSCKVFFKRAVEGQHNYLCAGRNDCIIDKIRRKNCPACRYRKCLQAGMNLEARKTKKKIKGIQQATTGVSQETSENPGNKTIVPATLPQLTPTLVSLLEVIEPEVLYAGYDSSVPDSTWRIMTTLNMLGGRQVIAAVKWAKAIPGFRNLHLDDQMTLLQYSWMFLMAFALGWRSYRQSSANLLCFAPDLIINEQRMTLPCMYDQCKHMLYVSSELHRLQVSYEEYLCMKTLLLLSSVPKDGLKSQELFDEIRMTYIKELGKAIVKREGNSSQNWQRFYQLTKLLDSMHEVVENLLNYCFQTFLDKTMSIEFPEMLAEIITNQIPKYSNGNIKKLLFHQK
Cytochrome P450 1A2 (Homo sapiens), sequence (P05177 whole entry, looked up): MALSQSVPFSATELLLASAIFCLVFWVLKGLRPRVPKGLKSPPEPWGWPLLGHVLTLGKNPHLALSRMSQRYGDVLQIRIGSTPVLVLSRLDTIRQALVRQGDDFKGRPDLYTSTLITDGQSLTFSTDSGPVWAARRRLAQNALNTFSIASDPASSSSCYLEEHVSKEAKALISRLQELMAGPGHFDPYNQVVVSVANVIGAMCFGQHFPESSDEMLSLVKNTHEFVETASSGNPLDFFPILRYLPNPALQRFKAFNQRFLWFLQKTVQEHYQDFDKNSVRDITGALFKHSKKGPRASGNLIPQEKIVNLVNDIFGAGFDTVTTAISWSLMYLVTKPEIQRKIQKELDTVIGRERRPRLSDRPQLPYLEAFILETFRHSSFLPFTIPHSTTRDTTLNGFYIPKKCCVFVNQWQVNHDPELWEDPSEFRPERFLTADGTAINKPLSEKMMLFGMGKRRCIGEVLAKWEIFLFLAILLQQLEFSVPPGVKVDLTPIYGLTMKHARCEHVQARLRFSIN

On to `CN(C)C(N)=NCCC[C@H](N)C(=O)O`, for which the activity change, negative = inhibition in test [1] was 3.1% (inactive); in test [3], -0.969% (inactive). The Potency result in test [2] and in test [7] was “inactive” throughout. Moreover, the activity, negative = inhibition in test [4] is -11.7% (inactive). Moreover, the Potency in test [5] and in test [6] was > 46 µM (inactive) throughout. Also, in test [8], the molecule was called inactive.
Consider `O=C1NC(O)=NC1(c1ccccc1)c1ccccc1`, for which the results for the activity change, negative = inhibition in test [1] and in test [3] were 1.51% (inactive) and -13.5% (inactive), respectively. Besides, the Potency entry in test [2] was “inactive”. The activity, negative = inhibition in test [4] was -6.76% (inactive). In addition, the Potency in test [6] is > 46 µM (inactive). In addition, in test [8], the molecule was classed as inactive.
Turning to `C[N+]1(C)CCC(OC(=O)C(c2ccccc2)c2ccccc2)CC1`, the figures for the activity change, negative = inhibition in test [1] and in test [3] were 10.3% (inactive) and -75% (active), respectively. For the same molecule, the Potency in test [2] was 10 µM (active) and inactive; in test [5] it was > 46 µM (inactive). Moreover, the activity, negative = inhibition in test [4] is 22.3% (inactive). Moreover, in test [7], the Potency result was “inactive”. Further, the call in test [8] was inactive.
`NCCCS(=O)(=O)O`: the values for the activity change, negative = inhibition in test [1] and in test [3] were -1.95% (inactive) and 29% (inactive), respectively. For the same molecule, the Potency entry in test [2] and in test [7] was “inactive” throughout. The activity, negative = inhibition in test [4] was -2.17% (inactive). Besides, the Potency in test [5] was > 46 µM (inactive). In addition, in test [8], the outcome was inactive.
Turning to `O=C1C(SCCO)=C(SCCO)C(=O)c2ccccc21`, the values for the activity change, negative = inhibition in test [1] and in test [3] were -104% (active) and -94.5% (active), respectively. For the same molecule, the Potency was 12.6 µM (active) and 631 nM (active) in test [2]; > 46 µM (inactive) in test [6]. The activity, negative = inhibition in test [4] is 134% (active). For the same molecule, the Potency entry in test [7] is “inactive”. The outcome in test [8] was inactive.
For `NC(=O)C(=O)O`, the activity change, negative = inhibition is 0.648% (inactive) in test [1] and 5.77% (inactive) in test [3]. Also, the Potency result in test [2] and in test [7] was “inactive” each time. Further, the activity, negative = inhibition in test [4] was -1.18% (inactive). Further, the Potency in test [5] and in test [6] was > 46 µM (inactive) each time. In test [8], the result was inactive.
Turning to `C=C[C@H]1CN2CC[C@@H]1C[C@@H]2[C@@H](O)c1ccnc2ccc(OC)cc12`, the activity change, negative = inhibition in test [1] is 0.0731% (inactive) and 9.28% (inactive); in test [3] it was -6.92% (inactive) and -0.71% (inactive). The Potency entry in test [2] and in test [7] was “inactive” throughout. The activity, negative = inhibition in test [4] was -15% (inactive) and 18.5% (inactive).
As for `CC1(C)CCC=[N+]1[O-]`, the activity change, negative = inhibition in test [1] was -4.03% (inactive); in test [3], -6.56% (inactive). Also, the Potency entry in test [2] and in test [7] was “inactive” in each case. Further, the activity, negative = inhibition in test [4] is 4.29% (inactive). Moreover, the Potency in test [5] was > 46 µM (inactive). In test [8], the call was inactive.
`NCCCCCCCCCCN`: the values for the activity change, negative = inhibition in test [1] and in test [3] were 4.16% (inactive) and 0.00398% (inactive), respectively. Besides, in test [2], the Potency result was “inactive”. Further, the activity, negative = inhibition in test [4] was -2.37% (inactive). In addition, the Potency in test [5] and in test [6] was > 46 µM (inactive) each time. The molecule was classed as inactive in test [8].

The values above are taken from PubChem BioAssay (NCATS).
